Assay [1] addresses Nuclear receptor ROR-gamma (Homo sapiens) (UniProt P51449). The assay is described as follows: qHTS assay for small molecule antagonists of the retinoid-related orphan receptor gamma (ROR-gamma) signaling pathway (AID 651802). Note: nearly all actives have a fitted effect of over 60% in size. Note: potency is the fitted concentration of half-maximal effect. An outline of the steps: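 Luminescence (One-Glo, 30 min RT) measured 16 h after compound addition and doxycycline induction at 37C. Reporter: RORE-luciferase under TET-inducible ROR-gamma in CHO cells.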
(Quantitative high-throughput screening tests each substance at several concentrations.)

For assay [2], the target named is Arylsulfatase A (Homo sapiens) (UniProt P15289). Description: qHTS screen for enhancers of Arylsulfatase A (ASA1): LOPAC Validation Assay (AID 720538). An outline of the steps: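 MLD patient fibroblasts (SV40, ASA-I179S), 1536-well; adhere 6 hrs; cpd 48h, 37 degree C, 5% CO2; pNCS 0.5mM final in lysis buffer, 14h RT; stop 1N NaOH final; fluor. Ex525/Em598.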
Assay [3] can be described thus: qHTS for compounds that reverse cellular toxicity of Amyloid beta (A-beta) peptide in yeast: LOPAC Validation Assay (AID 720559).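 Note: plate controls were DMSO for no effect and equimolar ferric chloride plus clioquinol rescue for full effect.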 An outline of the steps:
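Medium dispensed, compounds pinned, A-beta yeast suspension added; plates held at 30 C for 48 hr; absorbance measured at 600 nm to gauge growth; values scaled between DMSO and FeCl3/clioquinol (equimolar) controls.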

The nature of assay [4]: qHTS for Activators of Parkin Expression: LOPAC Validation Assay (NLuc Reporter) (AID 720572). The essentials:
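Cells harboring the Parkin-promoter coincidence reporter were treated for 24 h at seven concentrations. NLuc output was measured sequentially after the FLuc channel and scaled between DMSO and positive control values.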

Assay [5] can be described thus: qHTS for Activators of Parkin Expression: LOPAC Validation Assay (FLuc Reporter) (AID 720573). An outline of the steps: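 Cells seeded, 24 h; compounds pinned, 7-pt dose response; 24 h at 37 C/5% CO2; volume reduced; FLuc reagent 10 min RT; luminescence read. Normalization: DMSO = 0, positive control = 100%.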
Assay [6] can be described thus: qHTS assay for small molecule agonists of the antioxidant response element (ARE) signaling pathway measured by Nrf2-dependant transcriptional activity (AID 720636; active = well fitted curve in the direction sought with a large enough effect in the repeat runs; an effect the other way counts as inactive or inconclusive;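 note: HepG2 cells with an ARE-driven luciferase reporter; % of control where 0% means no effect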). The essentials: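 Nrf2-dependent transcription is measured in ARE-luc HepG2 cells: compound is applied for 16 hr at 37 C after a 6 hr attachment period, and luciferase activity is quantified by luminescence using ONE-Glo.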

The nature of assay [7]: qHTS assay for small molecule antagonists of the retinoid-related orphan receptor gamma (ROR-gamma) signaling pathway - cell viability counter screen (AID 720652; active = well fitted curve in the direction sought with a large enough effect in the repeat runs; an effect the other way counts as inactive or inconclusive;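 note: compound exposure lasted 16 hr before ATP read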; note: potency is the fitted concentration of half-maximal effect). An outline of the steps:
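Cytotoxicity counter screen: intracellular ATP (CellTiter-Glo luminescence) measured in the doxycycline-induced CHO RORE-luciferase reporter line after 16 hr compound exposure at 37 C, 5% CO2.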

Assay [8] can be described thus: qHTS assay for small molecule agonists of the antioxidant response element (ARE) signaling pathway measured by Nrf2-dependant transcriptional activity - cell viability counter screen (AID 720653; active = well fitted curve in the direction sought with a large enough effect in the repeat runs; an effect the other way counts as inactive or inconclusive; note: % is set by controls: 0 for no effect and ±100 for the full control effect). The note with it: ARE-bla HepG2 viability, CellTiter-Glo ATP luminescence, 16 h; max response: stronger effect = lower value. An outline of the steps:
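ARE-bla HepG2 cells (2,000/well) rested 5 hrs at 37C/5% CO2, then exposed to compounds in DMSO for 16 hrs. Viability was read in the same wells as intracellular ATP by luminescence, 30 min at room temperature after reagent addition.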

Assay [9] concerns the target T1, Hexokinase-4 (Homo sapiens) + Glucokinase regulatory protein (Homo sapiens) (UniProt P35557+Q14397). Description: qHTS assay for inhibitors of recombinant human GCK-GKRP interaction: Diaphorase-coupled assay (AID 743205). The essentials:
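25 mM Hepes pH 7.6, 5 mM glucose, 0.4 mM ATP, 4 U/ml G6PDH; 10 nM each GST-GCK/FLAG-GKRP. Kinetic fluorescence read, 1/min × 30 min. Normalized: DMSO ± enzyme = max/min.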

Assay [10] has as its target T1, Hexokinase-4 (Homo sapiens) + Glucokinase regulatory protein (Homo sapiens). The assay is described as follows: qHTS assay for inhibitors of recombinant human GCK-GKRP interaction: ADP-Glo assay (AID 743206).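 Note: plate controls were DMSO plus enzyme for no effect and no enzyme for full effect.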 The essentials:
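Pin-transferred compounds meet a 15 nM GST-GCK/15 nM FLAG-GKRP/2 uM S6P mix (dispense concentrations). ATP is then added to 0.4 mM final with 5 mM glucose, and the reaction runs 60 min at room temperature. ADP is quantified luminescently.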

For assay [11] the target is unchanged. The assay is described as follows: qHTS assay for inhibitors of recombinant human GCK-GKRP interaction: HTRF assay (AID 743207).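 Note: 0% = DMSO with GCK present and -100% = DMSO wells lacking GCK.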 The essentials: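 5 nM GST-GCK + 5 nM FLAG-GKRP + 2 uM S6P, pH 7.1 buffer (25 mM Hepes, 2 mM MgCl2, 25 mM KCl, 1 mM DTT, Tween/BSA); pin-transferred cpd; anti-FLAG XL665/anti-GST K; 60 min RT; HTRF.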
Assay [12] is described as follows: qHTS Assay for Identifying Gametocytocidal Compounds (AID 743244).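 For max response: % is set by controls: 0 for no effect and ±100 for the full control effect; actives lower the fluorescent signal which means gametocytes are killed.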 Note: potency is the fitted concentration of half-maximal effect. Particulars: P. falciparum 3D7 stage III-V gametocytes, alamarBlue, 72 h; max response: stronger effect = lower value. The essentials:
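In this qHTS viability screen, late-stage 3D7 gametocytes are incubated with compound for 72 h, then with alamarBlue for 24 h; reduced resorufin fluorescence marks killing.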

Assay [13] is described as follows: qHTS assay for cell viability of HEK293 cells (AID 743288). Note: % is set by controls: 0 for no effect and ±100 for the full control effect; nearly all actives have a fitted effect of over 50% in size. Particulars: ATP luminescence (CellTiter-Glo), 18 h; max response: stronger effect = lower value. An outline of the steps: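 Viable-cell counts were inferred from luciferase-based ATP content in HEK293 cells seeded at 2,000/well, pre-incubated ≥5 h, then dosed with DMSO-solubilised compounds for 18 h at 37 C.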

Assay [14] in a line: qHTS assay for cell viability of the p53RE-bla HCT-116 cell line (AID 743292). Note: % is set by controls: 0 for no effect and ±100 for the full control effect; nearly all actives have a fitted effect of over 55% in size. An outline of the steps: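 ATP-based luminescence, 16 h compound exposure at 37 C, p53RE-bla HCT-116 cells at 4,000/well.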
The nature of assay [15]: qHTS profiling of the MIPE4 collection as inhibitors of Plasmodium falciparum (3D7) proliferation (AID 743344; call rule not given here;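 note: scaled between DMSO vehicle wells and 0.29 µM artemisinin as full inhibition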). Particulars: P. falciparum 3D7 in erythrocytes, SYBR Green DNA fluorescence, 72 h; at 28.5 µM (top of the series) unless noted. The essentials:
(§1)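 Parasite DNA was quantified by SYBR Green I fluorescence (ex 485, em 535 nm) after overnight lysis in saponin/Triton buffer at room temperature. Cultures at 0.3% parasitemia and 2.5% hematocrit were first exposed to compound for 72 h at 37 C; signals were normalised to artemisinin (0.29 uM) and vehicle wells.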

For assay [16], the target named is Tyrosine-protein kinase Yes (Homo sapiens) (UniProt P07947). The assay is described as follows: qHTS for small molecule inhibitors of Yes1 kinase: Primary Screen (AID 686947).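 Note: plate controls were DMSO with enzyme for no effect and no-enzyme DMSO wells for full effect; nearly all actives have a fitted effect of over 60% in size.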 The essentials: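 ADP-Glo luminescence reports ADP formed by 4 nM Yes1 phosphorylating poly(E4Y) (0.3 mg/mL) with 0.1 mM ATP for 60 min at room temperature, following 20 min compound preincubation; normalised between DMSO wells with and without enzyme.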

The nature of assay [17]: qHTS for small molecule inhibitors of Yes1 kinase: Counter Assay (AID 686950).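 Note: no kinase present so only ADP-Glo detection of a fixed ADP amount is tested; luminescence from ADP-Glo reporting ADP in a fixed ATP and ADP mixture; 0% = DMSO wells with ATP plus ADP and -100% = ATP-only wells without ADP.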 An outline of the steps:
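Measuring interference with ADP-Glo, the assay ran 60 min at room temperature on an ATP/ADP mix lacking enzyme. Values were normalized to ATP-plus-ADP (maximum) and ATP-only (minimum) DMSO controls.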

Assay [18] is described as follows: qHTS profiling for inhibitors of Plasmodium falciparum (3D7) proliferation (AID 743322; call rule not given here;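 note: infected erythrocytes exposed to compound for 72 h before lysis; 100% = DMSO vehicle wells and 0% = 0.29 µM artemisinin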). The note with it: P. falciparum 3D7 proliferation, at 28.7 µM (top of the series). An outline of the steps: as §1
The nature of assay [19]: qHTS profiling for inhibitors of Plasmodium falciparum (DD2) proliferation (AID 743323; call rule not given here). The note with it: at 28.7 µM (top of the series), lower = more inhibition. An outline of the steps: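 P. falciparum Dd2-infected erythrocytes (0.3% parasitemia, 2.5% hematocrit) exposed 72 h at 37 C, 5% CO2. Lysis with SYBR Green, overnight at room temperature, fluorescence 485/535 nm; normalized to 0.29 uM artemisinin and DMSO.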

Assay [20] can be described thus: qHTS profiling for inhibitors of Plasmodium falciparum (HB3) proliferation (AID 743324).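 Note: 100% = DMSO vehicle wells and 0% = artemisinin-treated control wells.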 Particulars: Plasmodium falciparum HB3 blood-stage proliferation; at 28.7 µM (top of the series). The essentials: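 SYBR Green fluorescence (485 ex/535 em) of lysed cultures, incubated overnight at room temperature in the dark, quantifies parasite DNA. Infected erythrocytes at 0.3% parasitemia and 2.5% hematocrit were exposed 72 h; values normalized to DMSO and 0.29 uM artemisinin controls.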

The text below walks through data of PubChem BioAssay (NCATS).

Several values for one entry are separate records, joined by “and”; a condition that tells them apart may be missing. Identical values can stand only once. Results filed as inconclusive are left out. Activity calls are given as the source filed them. Unless noted, calls come from the whole dose curve; as a rule, active = well fitted curve in the direction sought with a large enough effect; inconclusive = small, poorly fitted or top-dose-only effect, or another doubt; inactive = no such curve, though single readings can be large; an effect the other way counts as inactive or inconclusive.

Sequence of Nuclear receptor ROR-gamma (Homo sapiens) (P51449 whole entry, looked up): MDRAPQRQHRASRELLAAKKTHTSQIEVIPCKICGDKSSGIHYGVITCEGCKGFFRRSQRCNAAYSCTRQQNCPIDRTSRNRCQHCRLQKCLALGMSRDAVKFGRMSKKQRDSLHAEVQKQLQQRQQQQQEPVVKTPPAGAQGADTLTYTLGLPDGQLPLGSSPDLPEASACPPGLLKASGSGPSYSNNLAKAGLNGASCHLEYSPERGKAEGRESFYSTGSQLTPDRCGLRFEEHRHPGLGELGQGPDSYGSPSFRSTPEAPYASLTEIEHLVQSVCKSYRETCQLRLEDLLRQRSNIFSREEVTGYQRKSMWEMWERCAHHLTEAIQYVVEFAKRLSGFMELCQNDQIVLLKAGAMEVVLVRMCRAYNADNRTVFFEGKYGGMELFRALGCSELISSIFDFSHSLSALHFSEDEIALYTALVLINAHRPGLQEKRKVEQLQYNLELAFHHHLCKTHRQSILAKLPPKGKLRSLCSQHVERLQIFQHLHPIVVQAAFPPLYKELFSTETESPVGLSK
Sequence of Tyrosine-protein kinase Yes (Homo sapiens) (P07947 whole entry, looked up): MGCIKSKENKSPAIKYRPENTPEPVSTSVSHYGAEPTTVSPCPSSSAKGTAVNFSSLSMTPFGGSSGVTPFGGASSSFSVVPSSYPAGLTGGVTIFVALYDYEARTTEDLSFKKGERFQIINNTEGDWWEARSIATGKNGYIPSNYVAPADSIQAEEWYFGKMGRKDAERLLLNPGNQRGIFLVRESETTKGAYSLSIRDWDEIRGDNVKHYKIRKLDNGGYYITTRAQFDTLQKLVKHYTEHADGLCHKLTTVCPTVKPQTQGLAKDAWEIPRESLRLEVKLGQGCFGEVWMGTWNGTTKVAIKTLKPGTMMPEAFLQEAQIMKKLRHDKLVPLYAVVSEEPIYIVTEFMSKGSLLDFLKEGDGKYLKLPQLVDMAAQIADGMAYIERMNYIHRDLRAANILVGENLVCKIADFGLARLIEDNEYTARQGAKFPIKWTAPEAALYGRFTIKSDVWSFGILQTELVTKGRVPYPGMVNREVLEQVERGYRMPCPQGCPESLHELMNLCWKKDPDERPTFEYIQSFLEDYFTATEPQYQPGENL
Sequence of Arylsulfatase A (Homo sapiens) (P15289 whole entry, looked up): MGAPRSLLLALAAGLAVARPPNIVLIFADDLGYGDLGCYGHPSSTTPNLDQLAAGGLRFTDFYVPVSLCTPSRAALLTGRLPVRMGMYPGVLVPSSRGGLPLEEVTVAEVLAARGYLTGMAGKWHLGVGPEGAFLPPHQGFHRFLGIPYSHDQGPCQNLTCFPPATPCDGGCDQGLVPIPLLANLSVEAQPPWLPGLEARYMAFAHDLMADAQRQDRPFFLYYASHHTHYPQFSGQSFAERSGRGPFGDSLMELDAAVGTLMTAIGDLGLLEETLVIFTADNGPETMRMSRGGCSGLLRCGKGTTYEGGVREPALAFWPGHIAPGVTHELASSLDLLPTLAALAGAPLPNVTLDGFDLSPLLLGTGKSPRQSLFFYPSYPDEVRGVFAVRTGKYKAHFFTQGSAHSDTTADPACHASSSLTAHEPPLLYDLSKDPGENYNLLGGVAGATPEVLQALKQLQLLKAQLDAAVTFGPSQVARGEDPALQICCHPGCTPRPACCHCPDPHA
T1 sequence (P35557 whole entry, looked up): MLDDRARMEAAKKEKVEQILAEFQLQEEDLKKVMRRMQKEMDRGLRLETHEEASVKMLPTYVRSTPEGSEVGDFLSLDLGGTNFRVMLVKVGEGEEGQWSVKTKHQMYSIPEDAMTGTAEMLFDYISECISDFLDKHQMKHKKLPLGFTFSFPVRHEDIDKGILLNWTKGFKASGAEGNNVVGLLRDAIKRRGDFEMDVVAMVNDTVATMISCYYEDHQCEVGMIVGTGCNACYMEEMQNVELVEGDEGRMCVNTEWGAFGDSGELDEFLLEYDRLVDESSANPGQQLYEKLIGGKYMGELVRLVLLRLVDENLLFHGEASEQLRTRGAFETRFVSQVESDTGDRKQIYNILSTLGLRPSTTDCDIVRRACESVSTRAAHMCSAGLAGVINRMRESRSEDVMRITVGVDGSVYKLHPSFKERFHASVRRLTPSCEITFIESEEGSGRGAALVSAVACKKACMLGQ
T1 sequence (Q14397 whole entry, looked up): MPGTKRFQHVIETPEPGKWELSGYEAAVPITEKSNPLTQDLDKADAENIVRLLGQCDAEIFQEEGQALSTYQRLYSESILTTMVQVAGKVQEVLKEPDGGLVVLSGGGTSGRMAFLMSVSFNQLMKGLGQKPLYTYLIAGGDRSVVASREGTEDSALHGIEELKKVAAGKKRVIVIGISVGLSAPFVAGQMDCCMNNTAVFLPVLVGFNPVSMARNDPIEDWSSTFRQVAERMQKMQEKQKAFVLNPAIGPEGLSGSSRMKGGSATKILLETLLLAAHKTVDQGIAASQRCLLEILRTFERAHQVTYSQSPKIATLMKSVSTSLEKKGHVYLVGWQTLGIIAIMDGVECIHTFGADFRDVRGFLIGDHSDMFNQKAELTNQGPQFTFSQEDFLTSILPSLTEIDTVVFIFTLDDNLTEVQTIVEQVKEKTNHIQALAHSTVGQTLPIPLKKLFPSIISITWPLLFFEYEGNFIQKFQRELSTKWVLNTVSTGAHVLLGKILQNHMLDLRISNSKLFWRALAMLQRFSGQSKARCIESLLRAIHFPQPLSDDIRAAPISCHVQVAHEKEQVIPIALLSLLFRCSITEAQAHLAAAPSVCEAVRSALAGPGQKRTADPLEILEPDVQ

With `Nc1c2c(nc3ccccc13)CCCC2`, the Potency result in assay [1], in assay [2], in [5], in [7], in assay [9] and in assay [10] was “inactive” throughout. The Potency result in assay [11] and in assay [14] was “inactive” in each case. In addition, the compound was called inactive in assay [3], in assay [4] and in [6]. Also, the max response in [8] is -10.2% (inactive); in [13] it was -20.1% (inactive). In [12], the Potency was 8.91 µM (active). In assay [15], this compound showed a parasite growth, % of DMSO control of 7.17%.
As for `COc1ccc(CCN(C)CCCC(C#N)(c2ccc(OC)c(OC)c2)C(C)C)cc1OC` (configuration not stated), the Potency result in assay [16], in assay [2], in assay [5], in [7], in assay [9] and in [10] was “inactive” in each case. Further, the Potency result in assay [11] and in assay [14] was “inactive” throughout. Besides, the outcome in [17], in [4] and in [6] was inactive. Besides, the max response is -18% (inactive) in assay [8] and 0.749% (inactive) in assay [13].
Consider `CC(C)NCC(O)c1ccc(O)c(O)c1` (configuration not stated), for which the Potency entry in assay [1], in assay [5], in assay [7], in assay [9], in [10] and in assay [11] was “inactive” each time. In addition, in assay [14], the Potency result was “inactive”. The call in assay [3], in assay [4] and in [6] was inactive. For the same compound, the max response in [8] was 0.482% (inactive) and -3.43% (inactive); in assay [12], -2.95% (inactive); in assay [13], 0.858% (inactive) and -11.4% (inactive). The parasite growth, % of DMSO control in assay [15] worked out at 10.6%.
In the case of `CN(C)C(=N)N=C(N)N`, the Potency entry in assay [16] was “inactive”. Further, in assay [17], the compound was classed as inactive. The max response in assay [12] is 1.21% (inactive) and -1.21% (inactive). In addition, the remaining parasite growth % (stronger effect = lower value) in [18] is 104%. Moreover, in assay [19], the activity, percent of control worked out at 125%. Further, in assay [20], the remaining proliferation (% of control), lower = more inhibition is 102%.
On to `Cc1cn([C@H]2C[C@H](N=[N+]=[N-])[C@@H](CO)O2)c(=O)[nH]c1=O`, for which the Potency result in [1], in assay [2], in assay [5], in [7], in [9] and in [10] was “inactive” each time. Besides, the Potency result in assay [11] and in [14] was “inactive” in each case. For the same compound, the outcome in [17], in [3], in [4] and in [6] was inactive. Besides, the max response in [8] was -2.6% (inactive); in assay [12], 21.9% (inactive) and 0.942% (inactive) and 16% (inactive); in assay [13], -21.7% (inactive). In assay [15], this compound registered a parasite growth, % of DMSO control of 412%.
As to `CC[C@@]1(O)C(=O)OCc2c1cc1n(c2=O)Cc2cc3c(CN(C)C)c(O)ccc3nc2-1`, in assay [17], the call was inactive. The max response in assay [12] is 27.1% (inactive) and 13.5% (inactive). Further, in [18], the remaining parasite growth % (stronger effect = lower value) is 11.5%. Besides, the activity, percent of control in assay [19] came to 12.8%.
Regarding `Clc1ccc(C(c2ccccc2Cl)C(Cl)Cl)cc1` (configuration not stated), the Potency in assay [1] was 33.5 µM (active); in assay [7], 59.6 µM (active). Besides, the Potency entry in assay [2], in assay [5], in assay [9], in assay [10] and in assay [11] was “inactive” in each case. Besides, the compound was called inactive in assay [3], in assay [4] and in assay [6]. Also, the max response in assay [8] was -18.3% (inactive) and -6.45% (inactive); in assay [12], -1.64% (inactive) and 6.44% (inactive). Besides, in [15], the parasite growth, % of DMSO control amounted to 24.3%.
Take `CS(=O)(=O)CCNCc1ccc(-c2ccc3ncnc(Nc4ccc(OCc5cccc(F)c5)c(Cl)c4)c3c2)o1`: the call in [17] was inactive. The max response in assay [12] was -3.58% (inactive) and 12% (inactive). Besides, the remaining parasite growth % (stronger effect = lower value) in [18] was 0.561%. For the same compound, the activity, percent of control in assay [19] stood at 12.2%. Moreover, in assay [20], the remaining proliferation (% of control), lower = more inhibition came out at 1.42%. The parasite growth, % of DMSO control in [15] came out at 8.87%.
